Measurements as given in PubChem BioAssay (EPA / NIEHS).
Active and inactive are the calls of the source. The calls were made as follows: active = hit-call score of the fitted dose curve at least 0.9, where 1 is the maximum; inactive = score below 0.9.

Columns and labels:
[1] = APR_HepG2_P-H2AX_72hr: Apredica 72-hour HepG2 Assay for H2AX Phosphorylation (AID 2282916); conditions: imaging, actives raise or lower the signal;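 also: phospho-histone H2A.x immunostain intensity per cell marking DNA damage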
Outline: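 Phospho-H2A.x imaging endpoint in HepG2 after 72 hr compound exposure (0.39–200 uM, duplicate wells). Activity derived by bidirectional curve fitting with DMSO as baseline.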

[2] = APR_HepG2_MitoMembPot_72hr: Apredica 72-hour HepG2 Assay for Mitochondrial Membrane Potential (AID 2282917); conditions: imaging, actives raise or lower the signal
Outline: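 HepG2 cells dosed 72 hr with compound at 0.39–200 uM in duplicate, 0.5% v/v DMSO final. Mitochondria stained with 250 nM MitoTracker Red CMXRos for 30 min before formaldehyde fixation, imaged by high-content fluorescence; bidirectional fit versus DMSO.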

[3] = APR_HepG2_MitoticArrest_72hr: Apredica 72-hour HepG2 Assay for Mitotic Arrest (AID 2282918); conditions: high-content imaging, actives raise or lower the signal
Outline: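 Mitotic arrest in HepG2 is scored from phospho-histone H3 staining after 72 hr dosing across 0.39–200 uM, with DMSO at 0.5% v/v. Nuclei are identified by Hoechst 33342 and fluorescence intensity is quantified per cell.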

[4] = APR_HepG2_MicrotubuleCSK_72hr: Apredica 72-hour HepG2 Assay for Microtubule CSK Stabilty (AID 2282919); conditions: HepG2 microtubule cytoskeleton, high-content imaging, actives raise or lower the signal
Outline: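 HepG2, 72 hr cmpd exposure, 0.39–200 uM (10 pts, duplicate), 0.5% DMSO. 3.7% formaldehyde fix, 0.5% Triton perm, anti-alpha-tubulin/Cy5 plus Hoechst. HCS fluorescence intensity; bidirectional fit vs DMSO baseline; taxol as positive control.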

[5] = APR_HepG2_P-H2AX_24hr: Apredica 24-hour HepG2 Assay for H2AX Phosphorylation (AID 2282920); conditions: high-content imaging, actives raise or lower the signal
Outline: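 Signal comes from a FITC-labeled secondary detecting phospho-histone H2A.x in fixed HepG2 cells, quantified by automated imaging at 20x. Dosing ran 24 hr across 0.39–200 uM with 0.5% v/v DMSO.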

[6] = APR_HepG2_StressKinase_72hr: Apredica 72-hour HepG2 Assay for Stress Kinase (AID 2282921); conditions: HepG2 stress kinase (phospho-c-Jun) imaging, actives raise or lower the signal
Outline: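 Stress kinase signal reflects nuclear phospho-c-Jun staining in fixed, permeabilized cells exposed 72 h to compound at 0.39–200 uM; DMSO-normalized, fitted for increases or decreases.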

[7] = APR_HepG2_StressKinase_24hr: Apredica 24-hour HepG2 Assay for Stress Kinase (AID 2282922); conditions: HepG2 stress kinase (phospho-c-Jun) imaging, actives raise or lower the signal
Outline: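 Read-out: phospho-c-Jun immunofluorescence (Cy3 secondary) quantified by high-content imaging at 20x, nuclei defined by Hoechst 33342. Human HepG2 liver cells dosed 24 hr, 0.39–200 uM, DMSO 0.5% v/v; gain or loss of signal fitted relative to DMSO.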

[8] = APR_HepG2_p53Act_72hr: Apredica 72-hour HepG2 Assay for p53 Activation (AID 2282923); conditions: high-content imaging, actives raise or lower the signal;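 also: average cellular p53 protein immunofluorescence intensity in HepG2 cells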
Outline: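 Fixed-cell p53 staining (sheep primary, Cy5 secondary) measured by fluorescence imaging following 72 hr treatment at 0.39–200 uM in 0.5% DMSO; DMSO served as negative control and baseline.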

[9] = APR_HepG2_MitoMass_72hr: Apredica 72-hour HepG2 Assay for Mitochondrial Mass (AID 2282924); conditions: high-content imaging, actives raise or lower the signal;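 also: MitoTracker Red CMXRos stain intensity per cell imaged as mitochondrial mass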
Outline: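 Read-out: MitoTracker Red fluorescence intensity from automated imaging (20x, six fields per well) in human HepG2 liver cells. Dosing ran 72 hr, 0.39–200 uM, 0.5% DMSO; bidirectional curve fitting versus DMSO baseline.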

[10] = APR_HepG2_NuclearSize_72hr: Apredica 72-hour HepG2 Assay for Nuclear Size (AID 2282925); conditions: high-content imaging, actives raise or lower the signal
Outline: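 Read-out: nuclear diameter from Hoechst 33342 images (ArrayScan, 20x, six fields/well), via cell-cycle image analysis. HepG2 were dosed 0.39–200 uM for 72 hr in 0.5% DMSO. Bidirectional fit relative to DMSO.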

Measured: AC50

CCOCCOCCOCCO
inactive: all assays above

COc1ccc2sc(C(=O)Nc3nnn[nH]3)c(OC(C)C)c2c1
inactive: all assays above

Cn1c(=O)c2c(ncn2C)n(C)c1=O
inactive: all assays above

CC(C)CCCCCCOC(=O)c1ccc(C(=O)OCCCCCCC(C)C)c(C(=O)OCCCCCCC(C)C)c1
inactive: all assays above

Cc1ccc(C)c(O)c1
inactive: all assays above

CC[C@H]1CC[C@H](NCc2cc3c(cc2OC)[C@H]2C[C@H]2C(=O)N3C)[C@H](c2ccccc2)N1
inactive: all assays above

CC(C)CC(C)(O)C#CC(C)(O)CC(C)C (stereo not drawn)
inactive: all assays above

CN(C)c1ccc(N=NS(=O)(=O)O)cc1
active: [8] 57 µM
inactive: all other assays above

CC1(C)C(=O)N(Br)C(=O)N1Br
inactive: all assays above

Cc1c(-c2cccnc2)c2ccccc2n1CCCCC(=O)O
not listed: [1]
inactive: all other assays above

O=C1CCCCCN1
not listed: [1]
inactive: all other assays above

CCCCC(CC)COC(=O)CCCCCCCCC(=O)OCC(CC)CCCC (stereo not drawn)
active: [1] 68.2 µM | [2] 83.4 µM | [3] 111 µM | [4] 87.6 µM | [5] 116 µM | [9] 36.5 µM
inactive: [6] | [8] | [10]

C1=CCCC=CCCC=CCC1
not listed: [1]
inactive: all other assays above

Cn1cnc([N+](=O)[O-])c1Sc1ncnc2nc[nH]c12
not listed: [7]
inactive: all other assays above

CC(C)(O)c1coc(S(=O)(=O)NC(=O)Nc2c3c(cc4c2CCC4)CCC3)c1
not listed: [1]
inactive: all other assays above

Cc1[nH]cnc1C[C@H]1CCc2c(C)c3ccccc3n2C1=O
active: [3] 98.8 µM | [5] 92.8 µM | [6] 65 µM | [7] 100 µM | [8] 95 µM | [9] 24.4 µM
inactive: [2] | [4] | [10]

CC(C)=CCC/C(C)=C/CO
active: [8] 107 µM
not listed: [7]
inactive: all other assays above

O=P(OC(CCl)CCl)(OC(CCl)CCl)OC(CCl)CCl
active: [1] 47.5 µM | [2] 50 µM | [3] 39.6 µM | [5] 43.4 µM | [6] 59.2 µM
inactive: [4] | [8] | [9] | [10]

Clc1nc(Cl)c(Cl)c(Cl)c1Cl
active: [1] 57.5 µM | [3] 34.1 µM | [5] 41.2 µM | [6] 68.5 µM | [8] 25 µM | [9] 89.9 µM | [10] 96.9 µM
inactive: [2] | [4]

O=C(O)CC(O)C(=O)O (stereo not drawn)
not listed: [7]
inactive: all other assays above

NC(=O)NO
not listed: [1]
inactive: all other assays above
